Experiment [1] deals with Sphingosine kinase 1 (Homo sapiens) (UniProt Q9NYA1). Particulars: at 1 µM.
Experiment [2] concerns the target T1, Sphingosine kinase 2 (Homo sapiens) (UniProt Q9NRA0).
T1 sequence (whole entry): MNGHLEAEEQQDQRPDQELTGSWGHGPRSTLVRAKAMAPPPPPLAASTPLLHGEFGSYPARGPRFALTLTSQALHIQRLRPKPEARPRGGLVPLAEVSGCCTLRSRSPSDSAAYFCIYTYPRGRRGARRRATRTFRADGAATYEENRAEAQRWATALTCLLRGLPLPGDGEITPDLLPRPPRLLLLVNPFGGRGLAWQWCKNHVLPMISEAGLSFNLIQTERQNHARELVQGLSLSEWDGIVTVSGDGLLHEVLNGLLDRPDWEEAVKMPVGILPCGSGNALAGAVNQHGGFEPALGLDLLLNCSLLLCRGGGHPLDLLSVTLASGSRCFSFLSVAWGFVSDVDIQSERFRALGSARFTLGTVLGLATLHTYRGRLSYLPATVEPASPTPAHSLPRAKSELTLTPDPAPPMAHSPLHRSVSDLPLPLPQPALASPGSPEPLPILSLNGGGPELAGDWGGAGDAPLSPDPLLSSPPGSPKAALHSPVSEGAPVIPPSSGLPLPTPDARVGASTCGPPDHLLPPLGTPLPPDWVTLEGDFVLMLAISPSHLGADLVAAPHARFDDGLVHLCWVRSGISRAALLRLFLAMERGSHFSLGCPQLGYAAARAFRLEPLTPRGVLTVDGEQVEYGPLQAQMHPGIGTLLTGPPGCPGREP
Particulars: at 0.1 µM.

The target in experiment [3] is T1, Sphingosine kinase 2 (Homo sapiens). Particulars: at 1 µM.
The target of experiment [4] is Casein kinase II subunit alpha (Homo sapiens) (UniProt P68400). Particulars: at 0.1 µM.
Chain of Casein kinase II subunit alpha (Homo sapiens) (P68400 whole entry, looked up): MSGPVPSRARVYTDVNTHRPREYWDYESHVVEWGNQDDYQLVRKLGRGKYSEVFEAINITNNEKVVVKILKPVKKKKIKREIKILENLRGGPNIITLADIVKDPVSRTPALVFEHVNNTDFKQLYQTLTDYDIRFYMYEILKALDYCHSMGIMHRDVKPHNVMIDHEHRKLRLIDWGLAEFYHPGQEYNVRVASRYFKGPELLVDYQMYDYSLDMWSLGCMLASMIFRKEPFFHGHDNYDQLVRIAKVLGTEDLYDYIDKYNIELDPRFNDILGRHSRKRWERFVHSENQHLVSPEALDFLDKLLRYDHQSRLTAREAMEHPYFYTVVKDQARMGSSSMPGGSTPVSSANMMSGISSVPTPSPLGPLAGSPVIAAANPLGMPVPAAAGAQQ
For experiment [5] the target is unchanged. As to conditions: at 1 µM.
Experiment [6] addresses T2, Inhibitor of nuclear factor kappa-B kinase subunit alpha (Homo sapiens) (UniProt O15111).
T2 sequence (whole entry): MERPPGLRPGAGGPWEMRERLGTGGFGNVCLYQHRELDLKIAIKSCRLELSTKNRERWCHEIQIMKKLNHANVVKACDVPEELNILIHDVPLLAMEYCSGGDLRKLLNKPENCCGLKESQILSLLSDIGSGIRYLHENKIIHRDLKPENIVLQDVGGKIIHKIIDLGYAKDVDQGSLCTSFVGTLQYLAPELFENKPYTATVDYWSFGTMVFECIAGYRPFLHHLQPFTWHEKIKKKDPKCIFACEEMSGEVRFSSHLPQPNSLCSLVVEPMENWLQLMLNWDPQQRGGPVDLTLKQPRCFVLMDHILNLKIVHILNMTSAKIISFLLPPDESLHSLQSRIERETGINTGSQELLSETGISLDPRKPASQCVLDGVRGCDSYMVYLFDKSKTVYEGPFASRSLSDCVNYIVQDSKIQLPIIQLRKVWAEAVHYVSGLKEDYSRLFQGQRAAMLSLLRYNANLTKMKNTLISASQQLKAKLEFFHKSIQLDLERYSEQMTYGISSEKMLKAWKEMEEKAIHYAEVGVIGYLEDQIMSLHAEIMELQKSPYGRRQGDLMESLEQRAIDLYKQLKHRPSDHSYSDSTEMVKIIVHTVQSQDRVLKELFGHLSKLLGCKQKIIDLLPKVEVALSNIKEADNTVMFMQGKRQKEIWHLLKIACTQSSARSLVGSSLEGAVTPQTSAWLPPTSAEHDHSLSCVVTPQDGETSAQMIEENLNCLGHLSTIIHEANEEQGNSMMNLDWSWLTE
Particulars: at 0.1 µM.

Experiment [7] has as its target T2, Inhibitor of nuclear factor kappa-B kinase subunit alpha (Homo sapiens). As to conditions: at 1 µM.
Experiment [8] deals with T3, Inhibitor of nuclear factor kappa-B kinase subunit beta (Homo sapiens) (UniProt O14920).
T3 sequence (whole entry): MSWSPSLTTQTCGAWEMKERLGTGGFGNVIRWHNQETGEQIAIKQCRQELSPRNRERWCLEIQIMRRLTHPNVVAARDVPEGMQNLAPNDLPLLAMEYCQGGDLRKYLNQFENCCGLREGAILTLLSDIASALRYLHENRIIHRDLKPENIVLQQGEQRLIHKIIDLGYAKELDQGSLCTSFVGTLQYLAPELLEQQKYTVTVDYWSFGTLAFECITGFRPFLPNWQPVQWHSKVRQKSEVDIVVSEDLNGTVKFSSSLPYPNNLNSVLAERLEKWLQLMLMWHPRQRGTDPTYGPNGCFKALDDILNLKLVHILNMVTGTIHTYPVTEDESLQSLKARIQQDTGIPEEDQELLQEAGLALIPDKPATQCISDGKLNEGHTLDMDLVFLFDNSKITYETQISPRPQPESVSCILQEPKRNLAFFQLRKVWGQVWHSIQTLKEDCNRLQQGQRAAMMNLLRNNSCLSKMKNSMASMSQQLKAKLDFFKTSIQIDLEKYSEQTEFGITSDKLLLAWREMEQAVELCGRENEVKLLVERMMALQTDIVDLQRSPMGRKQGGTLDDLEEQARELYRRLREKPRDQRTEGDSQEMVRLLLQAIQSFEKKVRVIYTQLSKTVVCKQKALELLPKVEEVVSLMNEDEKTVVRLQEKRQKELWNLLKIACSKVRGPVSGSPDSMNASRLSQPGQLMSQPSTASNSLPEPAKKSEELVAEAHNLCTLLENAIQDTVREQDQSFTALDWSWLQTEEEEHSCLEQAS
As to conditions: at 0.1 µM.

Experiment [9] addresses T3, Inhibitor of nuclear factor kappa-B kinase subunit beta (Homo sapiens). Particulars: at 1 µM.
Experiment [10] addresses T4, Inhibitor of nuclear factor kappa-B kinase subunit epsilon (Homo sapiens) (UniProt Q14164).
T4 sequence (whole entry): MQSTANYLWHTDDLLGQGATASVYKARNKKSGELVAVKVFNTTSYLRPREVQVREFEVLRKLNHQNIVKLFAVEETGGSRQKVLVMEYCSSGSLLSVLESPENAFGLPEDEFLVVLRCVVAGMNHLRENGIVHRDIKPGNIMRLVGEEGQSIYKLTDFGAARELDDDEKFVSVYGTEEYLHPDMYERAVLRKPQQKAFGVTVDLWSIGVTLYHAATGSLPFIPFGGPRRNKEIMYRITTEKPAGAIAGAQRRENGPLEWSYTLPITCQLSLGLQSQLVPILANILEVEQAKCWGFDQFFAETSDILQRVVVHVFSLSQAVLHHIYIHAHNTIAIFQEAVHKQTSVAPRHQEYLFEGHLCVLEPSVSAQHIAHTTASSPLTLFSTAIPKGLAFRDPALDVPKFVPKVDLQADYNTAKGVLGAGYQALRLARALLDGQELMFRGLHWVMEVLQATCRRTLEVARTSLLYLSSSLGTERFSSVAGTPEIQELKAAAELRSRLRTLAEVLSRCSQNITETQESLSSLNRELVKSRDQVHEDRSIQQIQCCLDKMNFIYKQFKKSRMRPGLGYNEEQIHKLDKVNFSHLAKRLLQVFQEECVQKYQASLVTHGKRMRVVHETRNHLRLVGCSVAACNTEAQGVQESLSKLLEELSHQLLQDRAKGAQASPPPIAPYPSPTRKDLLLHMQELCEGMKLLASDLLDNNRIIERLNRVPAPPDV
As to conditions: at 0.1 µM.

The target of experiment [11] is T4, Inhibitor of nuclear factor kappa-B kinase subunit epsilon (Homo sapiens). Particulars: at 1 µM.
The target of experiment [12] is T5, Serine/threonine-protein kinase Nek1 (Homo sapiens) (UniProt Q96PY6).
T5 sequence (whole entry): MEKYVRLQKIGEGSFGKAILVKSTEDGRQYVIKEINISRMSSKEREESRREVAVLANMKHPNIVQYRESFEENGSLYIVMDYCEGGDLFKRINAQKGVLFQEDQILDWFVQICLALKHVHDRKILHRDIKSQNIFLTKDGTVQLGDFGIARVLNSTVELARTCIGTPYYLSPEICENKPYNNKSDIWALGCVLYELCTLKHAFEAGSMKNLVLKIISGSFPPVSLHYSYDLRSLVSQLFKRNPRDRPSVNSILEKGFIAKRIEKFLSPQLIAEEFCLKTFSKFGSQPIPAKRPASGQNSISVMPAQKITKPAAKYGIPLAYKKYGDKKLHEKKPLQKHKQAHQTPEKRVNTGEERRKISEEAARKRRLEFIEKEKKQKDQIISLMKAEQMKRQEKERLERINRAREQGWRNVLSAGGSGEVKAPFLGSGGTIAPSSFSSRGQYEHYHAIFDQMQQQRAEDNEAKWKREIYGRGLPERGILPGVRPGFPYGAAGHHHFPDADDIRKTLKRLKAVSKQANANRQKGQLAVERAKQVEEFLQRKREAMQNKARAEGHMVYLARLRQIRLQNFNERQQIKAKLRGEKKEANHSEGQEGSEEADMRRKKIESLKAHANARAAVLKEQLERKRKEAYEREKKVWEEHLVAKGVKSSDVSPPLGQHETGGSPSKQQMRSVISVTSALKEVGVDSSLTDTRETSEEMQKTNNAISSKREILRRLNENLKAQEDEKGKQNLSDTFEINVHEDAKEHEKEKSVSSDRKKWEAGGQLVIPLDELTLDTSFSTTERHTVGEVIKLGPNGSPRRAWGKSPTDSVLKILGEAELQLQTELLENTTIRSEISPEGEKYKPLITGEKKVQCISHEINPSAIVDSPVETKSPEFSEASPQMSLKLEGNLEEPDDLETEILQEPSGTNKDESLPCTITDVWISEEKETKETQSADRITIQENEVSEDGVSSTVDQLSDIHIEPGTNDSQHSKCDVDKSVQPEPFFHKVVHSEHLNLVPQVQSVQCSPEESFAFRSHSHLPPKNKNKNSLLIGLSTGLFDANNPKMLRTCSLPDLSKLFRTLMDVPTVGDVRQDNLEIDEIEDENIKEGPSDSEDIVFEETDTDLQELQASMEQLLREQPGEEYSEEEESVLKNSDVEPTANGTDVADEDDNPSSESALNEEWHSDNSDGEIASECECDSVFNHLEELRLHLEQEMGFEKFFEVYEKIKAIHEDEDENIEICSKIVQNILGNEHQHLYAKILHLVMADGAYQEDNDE
As to conditions: at 0.1 µM.

The target in experiment [13] is T5, Serine/threonine-protein kinase Nek1 (Homo sapiens). As to conditions: at 1 µM.
For experiment [14], the target named is T6, Serine/threonine-protein kinase Nek2 (Homo sapiens) (UniProt P51955).
T6 sequence (whole entry): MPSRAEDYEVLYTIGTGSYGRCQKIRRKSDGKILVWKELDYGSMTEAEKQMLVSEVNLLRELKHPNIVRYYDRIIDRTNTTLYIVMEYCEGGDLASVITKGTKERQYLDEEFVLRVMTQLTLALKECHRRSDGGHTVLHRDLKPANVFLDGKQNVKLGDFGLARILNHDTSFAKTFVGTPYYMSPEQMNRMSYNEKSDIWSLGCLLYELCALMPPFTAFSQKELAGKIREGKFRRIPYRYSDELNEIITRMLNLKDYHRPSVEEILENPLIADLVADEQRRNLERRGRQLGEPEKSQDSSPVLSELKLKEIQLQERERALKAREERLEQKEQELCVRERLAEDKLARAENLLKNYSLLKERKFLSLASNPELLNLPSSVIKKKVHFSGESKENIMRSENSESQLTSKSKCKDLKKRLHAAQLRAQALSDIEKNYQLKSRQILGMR
Particulars: at 0.1 µM.

Experiment [15] concerns the target T6, Serine/threonine-protein kinase Nek2 (Homo sapiens). Particulars: at 1 µM.
For experiment [16], the target named is Serine/threonine-protein kinase Nek6 (Homo sapiens) (UniProt Q9HC98). As to conditions: at 0.1 µM.
Chain of Serine/threonine-protein kinase Nek6 (Homo sapiens) (Q9HC98 whole entry): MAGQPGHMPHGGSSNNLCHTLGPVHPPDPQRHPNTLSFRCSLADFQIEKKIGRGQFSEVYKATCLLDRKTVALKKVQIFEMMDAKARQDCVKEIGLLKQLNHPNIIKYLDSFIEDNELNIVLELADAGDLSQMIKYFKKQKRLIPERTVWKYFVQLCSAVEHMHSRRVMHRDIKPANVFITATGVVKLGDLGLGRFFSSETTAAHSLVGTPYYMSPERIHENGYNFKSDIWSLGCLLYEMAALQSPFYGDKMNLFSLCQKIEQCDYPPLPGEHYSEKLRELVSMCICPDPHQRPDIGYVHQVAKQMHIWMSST
The target is the same in experiment [17]. As to conditions: at 1 µM.
Experiment [18] deals with Serine/threonine-protein kinase Nek7 (Homo sapiens) (UniProt Q8TDX7). As to conditions: at 0.1 µM.
Chain of Serine/threonine-protein kinase Nek7 (Homo sapiens) (Q8TDX7 whole entry, looked up): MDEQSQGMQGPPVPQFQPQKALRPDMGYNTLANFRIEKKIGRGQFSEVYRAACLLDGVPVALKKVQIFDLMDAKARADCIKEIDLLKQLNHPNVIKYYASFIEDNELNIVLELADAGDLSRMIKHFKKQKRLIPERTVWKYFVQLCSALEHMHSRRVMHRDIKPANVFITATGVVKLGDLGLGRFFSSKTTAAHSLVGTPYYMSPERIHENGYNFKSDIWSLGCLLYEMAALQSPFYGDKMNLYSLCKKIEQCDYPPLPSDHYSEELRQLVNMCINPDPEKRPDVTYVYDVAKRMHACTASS
For experiment [19] the target is unchanged. As to conditions: at 1 µM.
Experiment [20] concerns the target T7, Serine/threonine-protein kinase Nek9 (Homo sapiens) (UniProt Q8TD19).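 Further: reported value is the mean percent inhibition of NEK9.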
T7 sequence (whole entry): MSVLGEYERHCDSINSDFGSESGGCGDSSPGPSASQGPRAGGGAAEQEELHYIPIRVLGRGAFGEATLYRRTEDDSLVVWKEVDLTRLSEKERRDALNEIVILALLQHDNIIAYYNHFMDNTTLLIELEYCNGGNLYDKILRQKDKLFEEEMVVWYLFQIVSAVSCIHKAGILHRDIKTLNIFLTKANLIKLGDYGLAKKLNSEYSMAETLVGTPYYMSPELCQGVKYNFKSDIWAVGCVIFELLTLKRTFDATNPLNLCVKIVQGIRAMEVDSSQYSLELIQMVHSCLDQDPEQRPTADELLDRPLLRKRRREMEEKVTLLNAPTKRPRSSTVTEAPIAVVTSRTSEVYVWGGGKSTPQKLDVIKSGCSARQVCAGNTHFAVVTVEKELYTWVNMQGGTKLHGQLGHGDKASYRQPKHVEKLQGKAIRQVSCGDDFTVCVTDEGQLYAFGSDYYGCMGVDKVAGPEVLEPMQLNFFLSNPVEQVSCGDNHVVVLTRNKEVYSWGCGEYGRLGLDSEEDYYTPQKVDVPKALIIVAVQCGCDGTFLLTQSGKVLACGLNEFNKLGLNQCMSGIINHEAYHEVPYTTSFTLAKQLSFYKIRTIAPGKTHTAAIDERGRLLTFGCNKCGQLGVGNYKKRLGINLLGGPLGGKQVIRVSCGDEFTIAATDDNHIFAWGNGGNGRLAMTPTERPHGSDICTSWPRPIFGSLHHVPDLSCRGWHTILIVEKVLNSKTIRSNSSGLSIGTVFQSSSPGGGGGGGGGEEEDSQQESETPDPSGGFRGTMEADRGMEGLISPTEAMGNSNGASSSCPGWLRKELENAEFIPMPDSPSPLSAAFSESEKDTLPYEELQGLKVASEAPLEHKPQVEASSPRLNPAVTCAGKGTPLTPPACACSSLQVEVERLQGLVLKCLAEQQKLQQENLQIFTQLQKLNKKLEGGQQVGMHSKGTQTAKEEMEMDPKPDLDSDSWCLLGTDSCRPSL
As to conditions: at 0.1 µM.

By inhibition is commonly meant the relative decrease from the control value, in per cent.

Chain of Sphingosine kinase 1 (Homo sapiens) (Q9NYA1 whole entry): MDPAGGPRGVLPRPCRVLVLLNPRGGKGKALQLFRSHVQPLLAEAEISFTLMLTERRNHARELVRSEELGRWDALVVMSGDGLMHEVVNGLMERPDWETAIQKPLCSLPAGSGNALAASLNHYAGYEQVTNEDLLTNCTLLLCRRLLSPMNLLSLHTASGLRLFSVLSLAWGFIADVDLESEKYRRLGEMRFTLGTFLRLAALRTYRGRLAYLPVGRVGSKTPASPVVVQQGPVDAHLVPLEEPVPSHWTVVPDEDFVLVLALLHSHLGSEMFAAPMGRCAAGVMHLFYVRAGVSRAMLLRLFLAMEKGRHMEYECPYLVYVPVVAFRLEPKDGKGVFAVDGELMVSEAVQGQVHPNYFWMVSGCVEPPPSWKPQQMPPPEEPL

For the compound `CCCN(CCS(C)(=O)=O)Cc1ccc(-c2ccc3ncnc(Nc4ccc(OCc5cccc(F)c5)c(Cl)c4)c3c2)o1`, the inhibition in experiment [1] is 0.07%; in experiment [2], 0.75%; in [3] it was 0.76%; in [4], 4.77%; in experiment [5], 9.35%; in experiment [6], 3.79%. The inhibition in [7] was 2.86%; in experiment [8] it was 0.53%; in experiment [9] it was 0.26%; in experiment [10], 2.17%; in experiment [11] it was 1.08%; in experiment [12], 2.4%. The inhibition in [13] is 2.96%; in experiment [14] it was 3.32%; in [15], 3.71%; in [16], -0.2%; in [17], 0.97%; in experiment [18] it was 3.69%. The inhibition in [19] was found to be 3.24%; in experiment [20], 6.94%.
